This note sets out measurements from PubChem BioAssay (EPA / NIEHS).

Molecules are shown by their SMILES. Results filed as inconclusive are left out. Calls of active or inactive are those of the source. How the source made its calls: active means hit-call score of the fitted dose curve at least 0.9, where 1 is the maximum; inconclusive means response in the unintended direction; inactive means score below 0.9.

A short description of this experiment: Tanguay_ZF_120hpf_SOMI_legacy: (Legacy) Oregon State University Tanguay Lab 120 Hour Post-fertilization zebrafish Assay for Somite Malformation (AID 2283647). As for the experimental part: Tanguay_ZF_120hpf_legacy is a whole embryo, multiplexed endpoint assay using zebrafish larvae exposed for 120 hours post fertilization on a 96-well plate.Tanguay_ZF_120hpf_SOMI_legacy is one of one assay component(s) measured or calculated from the Tanguay_ZF_120hpf_legacy assay. It is designed to make measurements of zebrafish development as detected with brightfield microscopy of developing zebrafish embryos.Data from the assay component Tanguay_ZF_120hpf_SOMI_legacy was analyzed into 1 assay endpoints. This assay endpoint, Tanguay_ZF_120hpf_SOMI_legacy, was analyzed in the positive analysis fitting direction relative to DMSO as the negative control and baseline of activity. Using a type of morphology reporter, gain-of-signal activity can be used to understand changes in developmentals as they relate to the whole embryo. To generalize the intended target to other relatable targets, this assay endpoint is annotated to the zebrafish development intended target family, where the subfamily is somitogenesis.
Zebrafish husbandry: Tropical 5D wild-type adult zebrafish were housed in at an approximate density of 1000 per 100 gallon tank at the Sinnhuber Aquatic Research Laboratory, Oregon State University, Corvallis, OR. Each tank was kept at standard laboratory conditions of 28C on a 14-h light/10-h dark photoperiod in fish water consisting of reverse osmosis water supplemented with a commercially available salt (Instant Ocean). Spawning funnels were placed into the tanks the night prior, and embryos were collected and staged. To increase bioavailability, the chorion was enzymatically removed using pronase (63.6mg/ml, >/= 3.5U/mg, Sigma-Aldrich: P5147) at 4 hours post fertilization (hpf) using a custom automated dechorionator.Chemical exposures: Six hpf dechorionated embryos were placed 1 embryo per well in a 96-well plate prefilled with 90 ul of EM using automated embryo placement systems (AEPS). Ten microliters of each row of dilution plate 2 was added to 2 exposure plates. The final DMSO concentration used was 0.64% (vol/vol). Thirty-two embryos were also exposed to 5uM trimethyltin chloride (positive control). Plates were sealed to prevent evaporation and foil covered to reduce light exposure and kept in a 28C incubator. Embryos were statically exposed until 120 hpf. At 24 hpf, embryos were assessed for photomotor response using a custom photomotor response analysis tool (PRAT) and for developmental toxicity endpoints (MO24: mortality at 24 hpf, DP: developmental progression, SM: spontaneous movement, and NC: notochord distortion). At 120 hpf, locomotor activity was measured using Viewpoint Zebralab and assessed for 18 endpoints. Zebrafish acquisition and analysis program (ZAAP), a custom program designed to inventory, acquire, and manage zebrafish data, was used to collect developmental endpoints as either present or absent (i.e., binary responses were recorded). If mortality occurred for an embryo (at either 24 or 120 hpf), the non-mortality endpoints were not measured.
Regarding `Nc1cc2c3c(c1)C(c1ccccc1)=N[C@@H](NC(=O)c1cccnc1)C(=O)N3CC2`, the result was inactive. For `c1ccc(OP(Oc2ccccc2)Oc2ccccc2)cc1`, the outcome was inactive. In the case of `O=C(O)C(Cl)Cl`, the molecule was classed as inactive. In the case of `CCCCN(CCCC)N=O`, the outcome was inactive.

Regarding `CCCN(CCC)c1c([N+](=O)[O-])cc(C(C)C)cc1[N+](=O)[O-]`, the outcome was inactive. Still for that read-out and setting: the result for `[N-]=[N+]=[N-]` reads “inactive”; that for `Cc1cccc(N)c1`, “inactive”.

As to `CCOS(=O)(=O)OCC`, the molecule was called inactive. Consider `c1cc2c3c(cccc3c1)CC2`, for which the result was inactive.

With `CCOP(=S)(OCC)SCSCC`, the molecule was called inactive. On the same count and under the same terms, in the case of `c1nc[nH]n1` it was “inactive”.

`O=[N+]([O-])c1ccccc1`: the outcome was inactive. For the molecule `CCNc1nc(Cl)nc(NC(C)(C)C)n1`, the molecule was called inactive. With `ClC1=C(Cl)C2(Cl)C3C(Cl)C(Cl)CC3C1(Cl)C2(Cl)Cl` (stereo not given), the result was inactive. On to `CCOc1ccc(C(C)(C)COCc2cccc(Oc3ccccc3)c2)cc1`, for which the result was inactive. Still for that read-out and setting: the result for `CCCCN(CCCC)SN(C)C(=O)Oc1cccc2c1OC(C)(C)C2` reads “inactive”; that for `CCCCc1ccccc1`, “inactive”. Same read-out and setting: in the case of `CCN(CC)c1ccccc1` it was “inactive”; in that of `O=C(O)C1C(C(=O)O)C2(Cl)C(Cl)=C(Cl)C1(Cl)C2(Cl)Cl` (stereo not given), “inactive”.

As for `OCC1CO1` (stereo not given), the call was inactive. For the molecule `CCC(C)(C)c1ccc(O)cc1`, the AC50 is 36.6 µM (active). As to `CCC1(c2ccccc2)C(=O)N=C(O)NC1=O` (stereo not given), the outcome was inactive.

As to `CC(C)(C)c1ccc(O)cc1`, the outcome was inactive. On the same count and under the same terms, in the case of `CCOC(=O)c1ccccc1C(=O)OCC` it was “inactive”; in that of `CSC(C)(C)C=NO`, “inactive”; in that of `c1ccc2c(c1)Nc1ccccc1S2`, “inactive”. With `CC(Cc1ccc(OCC(=O)O)cc1)NCC(O)c1csc(C(F)(F)F)n1` (stereo not given), the call was inactive. In the case of `O=P(Oc1ccccc1)(Oc1ccccc1)Oc1ccccc1`, the outcome was inactive. Same read-out and setting: the result for `Nc1ccc(Cl)cc1` reads “inactive”. Still for that read-out and setting: the result for `CCOP(=S)(Oc1ccc([N+](=O)[O-])cc1)c1ccccc1` (stereo not given) reads “inactive”. As for `Cc1ccc(N)cc1N`, the result was inactive. With `CC(C)(C)OOC(C)(C)C`, the result was inactive. The same measure, in the same setting: the result for `Cc1ccc(O)cc1C` reads “inactive”; that for `ClC(Cl)(Cl)c1ccccc1`, “inactive”.

On to `O=[N+]([O-])c1ccc(Cl)c(Cl)c1`, for which the outcome was inactive. With `Nc1ccc2ccccc2c1`, the result was inactive.

Regarding `CCCCCCCc1ccc(O)cc1`, the outcome was inactive. The same measure, in the same setting: in the case of `CC(Cl)(Cl)C(=O)O` it was “inactive”; in that of `COCCOCCO`, “inactive”; in that of `O=P1(N(CCCl)CCCl)NCCCO1` (stereo not given), “inactive”.

As a reminder, the AC50 is the midpoint of the concentration-response curve, whichever way the signal moves.
